Only some compounds are listed: those with a hit (about 3.4% of all), similar ones and a draw of the others.
RGS12 GoLoco inh: RGS12 GoLoco-Gai1 interaction inhibition; P63096; Gai1:RGS12 GoLoco peptide FP, rhodamine, 10 min; Potency, µM (doses to about 61.6 µM), for inactives: at the top dose activity, negative = inhibition, actives largely listed as inhibitors; actives 0.44% (n = 230,000); active means well fitted inhibition curve with a large enough effect, not every such curve was filed as active; inactive means no such curve, though single readings can be large or run the other way; further: nearly all actives have a fitted effect of over 30% in size
Target sequence (P63096 whole entry, looked up): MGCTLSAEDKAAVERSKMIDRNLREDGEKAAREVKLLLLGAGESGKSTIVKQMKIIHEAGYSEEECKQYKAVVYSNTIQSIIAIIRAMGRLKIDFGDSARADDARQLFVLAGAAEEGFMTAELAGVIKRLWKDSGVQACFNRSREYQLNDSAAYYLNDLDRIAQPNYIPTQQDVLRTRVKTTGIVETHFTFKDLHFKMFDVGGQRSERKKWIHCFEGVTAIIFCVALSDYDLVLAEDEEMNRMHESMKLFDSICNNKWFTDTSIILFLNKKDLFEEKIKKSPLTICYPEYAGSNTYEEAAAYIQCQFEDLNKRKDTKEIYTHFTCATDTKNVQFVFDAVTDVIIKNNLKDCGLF
Tau fibril ThT: blocks human tau fibril formation measured by thioflavin T; P10636; actives 2.1% (n = 270,000); Potency, µM (series often up to 57.4 µM), inactives show at the top dose activity, negative = inhibition, most hits filed as inhibitors; recombinant tau K18 P301L, heparin-induced fibrillization, ThT fluorescence; AID 1460; further: nearly all actives have a fitted effect of over 55% in size
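Heparin-induced (20 uM) aggregation of recombinant human K18 P301L tau, 15 uM unlabeled with 0.24 uM labeled, pH 7 acetate buffer, 6 hr at 37 C with compound. Fibrils quantified by 30 uM ThT fluorescence after 1 hr ambient incubation.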
Tau fluor cs: counter-screen for tau fibril formation inhibitors; Potency, µM (titrated, usually from 57.7 µM), inactives show at the highest dose activity change, negative = decrease; actives 0.93% (n = 280,000); AID 1463; tau K18 P301L Alexa594 fluorescence, heparin fibrillization; further: nearly all actives have a fitted effect of over 55% in size
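Human tau K18 P301L (15 uM unlabeled, 0.24 uM Alexa 594-labeled) in 100 mM sodium acetate pH 7 with 20 uM heparin, 6 hr at 37 C. ThT 30 uM added, 1 hr ambient; Alexa 594 FP and total fluorescence read at 555/632 nm.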
Tau FP inhib: tau fibrillization inhibition (FP); P10636; K18 P301L tau heparin fibrillization, Alexa594 FP, 6 h; Potency, µM (top dose mostly 57.7 µM), for inactives: top-dose activity, negative = inhibition, actives largely listed as inhibitors; actives 0.39% (n = 280,000); AID 1468; further: nearly all actives have a fitted effect of over 55% in size
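Read-out: fluorescence polarization of Alexa 594-labeled tau (0.24 uM), 555 nm excitation, 632 nm emission. Mixtures held 15 uM unlabeled K18 P301L, compound and 20 uM heparin, pH 7 acetate buffer, incubated 6 hr at 37 C.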
JMJD2E inh: JMJD2E (human) inhibition; AID 2147; JMJD2E catalytic domain, FDH-coupled NADH fluorescence (FDH is formaldehyde dehydrogenase); B2RXH2; actives 1.6% (n = 230,000); Potency, µM (doses to about 57.1 µM), without a hit: at the highest dose activity change, negative = inhibition, hits mostly inhibitors; active means well fitted inhibition curve with a large enough effect, not every such curve was filed as active; inconclusive means small, poorly fitted or top-dose-only effect, or another doubt; inactive means no such curve, though single readings can be large or run the other way;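 further: 0% = wells with enzyme and -100% = buffer wells without enzyme; nearly all actives have a fitted effect of over 50% in size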
Target sequence (B2RXH2 1-337 limits assumed): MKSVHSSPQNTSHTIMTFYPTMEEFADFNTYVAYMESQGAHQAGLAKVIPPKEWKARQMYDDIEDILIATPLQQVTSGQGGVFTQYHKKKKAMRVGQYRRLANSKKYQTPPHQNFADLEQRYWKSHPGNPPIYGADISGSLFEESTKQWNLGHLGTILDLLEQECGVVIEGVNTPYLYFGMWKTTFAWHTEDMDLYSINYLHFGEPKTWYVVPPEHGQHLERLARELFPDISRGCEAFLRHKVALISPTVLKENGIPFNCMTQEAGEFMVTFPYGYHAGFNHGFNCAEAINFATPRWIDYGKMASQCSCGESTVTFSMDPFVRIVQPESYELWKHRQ
The depositor's hits bear a star; ? = inconclusive; . = no result given; ! = a repeat was not active; [ ] = remark or other dose. Unless noted, the call rests on the fitted dose curve; in most records, active means well fitted curve in the direction sought with a large enough effect; inconclusive means small, poorly fitted or top-dose-only effect, or another doubt; inactive means no such curve, though single readings can be large; an effect the other way counts as inactive or inconclusive. Unless noted, on the % scale 0 is the no-effect control and ±100 the full control effect; potency means the concentration at half of the fitted maximal effect.

SMILES	RGS12 GoLoco inh	Tau fibril ThT	Tau fluor cs	Tau FP inhib	JMJD2E inh
CCOc1ccc(C2=CC(c3cc(Br)ccc3F)n3ncnc3N2)cc1Cl (stereo not drawn)	.	-13.7%	-9.5%	-5.7%	.
CC(=O)c1cccc(NC(=O)C(OC(=O)c2ccccc2NS(=O)(=O)c2cccs2)c2ccccc2)c1 (stereo not drawn)	-1.7%	13.4%	?	17.8µM*	?
CC(C)Sc1ncc(Cl)c(C(=O)Nc2ccc(S(=O)(=O)N3CCCCC3C)cc2)n1 (stereo not drawn)	.	-3.7%	-25.2%	-3.7%	.
CC(/C=N/NC(=O)Cc1cccn1C)=C\c1ccco1	10.4%	28.2µM*	-22.4%	?	?
O=C(O)c1ccc(N2C(=O)c3cccc4c(C(=O)O)ccc(c34)C2=O)cc1	-6.5%	-2.9%	-0.1%	4.7%	28.2µM*
COc1ccc2c(c1)c1c(c(=O)n(-c3cccc(Cl)c3)c(=O)n1CC(=O)N1CCCC1)n2C	.	9.3%	0.6%	-17.2%	.
COc1ccccc1CNC(=O)CCCCn1c(=O)c2ccccc2n(CC(=O)Nc2c(C)cc(C)cc2C)c1=O	.	4.9%	-2.2%	-3.8%	.
N#C/C(=C\c1ccc(-c2ccccc2[N+](=O)[O-])o1)C(=O)N1CCOCC1	3.9%	-16.2%	-7.1%	-0.3%	-7.9%
CCOc1ccc(OCC)c(NC(=O)c2nnn(CC(=O)Nc3ccc(C)cc3C)c2N)c1	.	0.0%	-21.8%	-6.4%	.
CSc1nc(O)c(C(c2cccc([N+](=O)[O-])c2)c2c(O)nc(SC)[nH]c2=O)c(=O)[nH]1	27.3%	11.2µM*	-28.4%	?	-4.4%
CCCN1C(=O)S/C(=C\c2ccc(N3CCOCC3)o2)C1=O	123.9%	17.8µM*	-26.6%	-18.1%	?
Cc1ccc(CSc2cn(CCNC(=O)c3cccs3)c3ccccc23)cc1	.	?	8.91µM*[quencher]	-6.3%	.
N#CC1=C(N)NC(SCC(=O)c2ccc(Cl)cc2)=C(C#N)C12CCCC2	2.2%	?	15.8µM*[quencher]	14.3%	-8.7%
COc1ccccc1-c1noc(CSc2nnc(Cc3ccccc3)n2-c2ccc(C)c(C)c2)n1	.	-17.0%	-15.8%	9.9%	.
CCCCn1c(O)c(/C=C2\C=NN=C2c2ccccc2)sc1=S	6.3%	-10.6%	?	11.2µM*	5.0%
COc1ccc(CNC(=O)c2nn(-c3ccccc3C)nc2CO)cc1	.	-1.6%	-4.9%	2.9%	.
CCC1CN(C(=O)N2CCC(C(=O)NCCc3ccc(OC)cc3OC)CC2)c2cc(C)ccc2O1 (stereo not drawn)	.	-14.1%	-16.9%	-5.3%	.
O=S(=O)(NCC(c1ccco1)N1CCN(c2ccc(F)cc2)CC1)c1cc(F)ccc1F (stereo not drawn)	.	-10.5%	?	7.7%	.
COc1cccc(NC(=O)Nc2ccncc2)c1	29.7%	-6.0%	-11.4%	0.9%	0.1%
Cc1ccc(C)c(NC(=O)CSc2nncn3c2cc2sccc23)c1	.	-13.4%	-14.0%	?	.
Cc1cc([N+](=O)[O-])nn1CCCC(=O)Nc1cc(Oc2ccc(F)cc2)cc([N+](=O)[O-])c1	-1.5%	-4.9%	-3.1%	3.3%	4.0%
Cc1ccccc1NS(=O)(=O)c1ccc2[nH]cc(C(=O)NC(C)c3ccccc3)c(=O)c2c1 (stereo not drawn)	.	12.2%	?	25.1µM*	.
COC(=O)c1c(-c2cccs2)csc1NC(=O)c1ccc(Br)cc1	.	15.8µM*	-23.8%	?	.
Cc1ccc(CNC(=O)C2CCN(S(=O)(=O)c3c(C)noc3/C=C/c3cccs3)CC2)cc1	.	8.0%	-19.7%	-10.8%	.
CCC(C)c1ccc(C2C3=C(Nc4nc(N)[nH]c(=O)c42)c2ccccc2C3=O)cc1 (stereo not drawn)	14.1%	?	?	-4.5%	11.7%
SMILES	RGS12 GoLoco inh	Tau fibril ThT	Tau fluor cs	Tau FP inhib	JMJD2E inh
Cc1ccc(Cn2c(CNC(=O)CCc3ccccc3)nc3cccnc32)cc1	.	-12.1%	-16.1%	3.9%	.
Cc1cccc(-n2ncc3c(Nc4ccc(C)c(Cl)c4)ncnc32)c1	.	11.3%	?	8.91µM*	.
O=C(CSc1nnc(-c2ccco2)c(-c2ccco2)n1)Nc1ccccc1	6.4%	7.94µM*	?	?	15.8µM*
CCOc1ncccc1C(=O)Nc1ccc(F)cc1	-7.7%	4.5%	6.6%	3.6%	-8.7%
N#Cc1c(/N=C/c2ccco2)sc2c1CCCCC2	4.5%	4.47µM*	-22.5%	-9.7%	0.2%
CCc1nn(CC(=O)N2CCN(c3cccc(C)c3)C(C)C2)c(=O)c2cc3sccc3n12 (stereo not drawn)	.	?	-13.9%	-2.1%	.
CCc1cccc2c(-c3ccc(F)cc3)nc(SCC(=O)Nc3ccccc3)nc12	.	-3.4%	-0.9%	-8.3%	.
Cc1cccc(/C=N\NC(=O)c2ccc(Cl)cc2)c1O	57.7%	-8.8%	-17.2%	-3.3%	15.8µM*
CCCC1=NN2C(=N)/C(=C\c3cc(C)n(-c4cccc(C)c4)c3C)C(=O)N=C2S1	7.8%	-14.0%	1.9%	-3.3%	8.91µM*
N#Cc1c(N)nc(SCC(=O)C23CC4CC(CC(C4)C2)C3)c(C#N)c1-c1ccc(Cl)cc1	13.5%	-7.6%	-11.6%	-6.7%	3.55µM*
C[N+](C)(C)CC/C=C1/c2ccccc2CSc2ccccc21	2.24µM*	-1.2%	-4.1%	2.7%	4.0%
COc1ccc(OC)c(NC(=O)c2nc(S(=O)(=O)Cc3ccc(F)cc3)ncc2Cl)c1	.	12.6µM*	?	0.6%	.
O=C(c1ccc2nc(-c3ccco3)c(-c3ccco3)nc2c1)N1CCN(c2ccccc2)CC1	6.5%	?	?	-2.4%	?
Cn1c2c(c(=O)n(C)c1=O)[C@@]1(C(=O)Nc3ccccc31)C(C#N)=C(N)O2	.	14.1µM*	-23.1%	?	?
N#Cc1ccc(-c2ccco2)nc1SCC(=O)c1ccc(Cl)cc1	20.2%	5.01µM*	?	-3.7%	?
CC12CCC(C[N+](C)(C)C1)C2(C)C (stereo not drawn)	8.91µM*	-10.9%	-8.4%	-9.3%	-6.9%
CC(C)c1ccc(O)c(O)c(=O)c1 (tested in a mixture with another compound)	6.0%[14.2 µM]	.	.	.	.
C=C(C)COc1ccc(-c2n[nH]c(C)c2-c2ccc(Br)cc2)c(O)c1	3.5%	5.7%	-6.5%	?	5.6%
COc1ccc(Nc2ccc3c(c2)=NC2(CCCCC2)[N+]=3[O-])cc1	-0.3%	4.47µM*	?	?	?
Cn1cc(C(=O)NCc2ccccc2Cl)c(=O)c2cc(S(=O)(=O)N3CCCCCC3)ccc21	.	-10.1%	?	-1.1%	.
COc1cccc(Cn2c(-c3nonc3NC(C)=O)nc3ccccc32)c1	.	?	-21.7%	-7.0%	.
